Bioassay records deposited in PubChem BioAssay by Buhrlage Lab, Dana-Farber Cancer Institute and Novartis Institutes for BioMedical Research (Cambridge, Mass).
Only some compounds are listed: those with a hit (about 12% of all), similar ones and a draw of the others.
USP30 block – blocks human USP30 ubiquitin-rhodamine cleavage. Q70CQ3. 47,000 compounds, 5.3% hits. inhibition, % at 25 µM. AID 1645860. purified USP30, Ub-rhodamine cleavage fluorescence
USP10 block – inhibitors of human USP10 deubiquitinase | 47,000 compounds, 1.1% hits | inhibition, % at 20 µM | purified USP10, Ub-rhodamine fluorescence, 60 min
USP8 block – blocks human USP8 ubiquitin-rhodamine cleavage | purified USP8, Ub-rhodamine cleavage fluorescence, 30 min | inhibition, % at 20 µM | 47,000 compounds, 4.2% hits
USP7 block – inhibitors of human USP7 deubiquitinase | purified USP7, Ub-rhodamine cleavage fluorescence | inhibition, % at 20 µM | 47,000 compounds, 0.3% hits
USP17 block – inhibitors of human USP17 deubiquitinase. purified USP17, Ub-rhodamine cleavage fluorescence, 3 h. inhibition, % at 50 µM. 47,000 compounds, 6.5% hits
UCHL1 block – inhibitors of human UCHL1 deubiquitinase. purified UCHL1, Ub-rhodamine cleavage fluorescence. inhibition, % at 20 µM. AID 1645859. P09936. 47,000 compounds, 0.2% hits
Target sequence (P09936 whole entry, looked up): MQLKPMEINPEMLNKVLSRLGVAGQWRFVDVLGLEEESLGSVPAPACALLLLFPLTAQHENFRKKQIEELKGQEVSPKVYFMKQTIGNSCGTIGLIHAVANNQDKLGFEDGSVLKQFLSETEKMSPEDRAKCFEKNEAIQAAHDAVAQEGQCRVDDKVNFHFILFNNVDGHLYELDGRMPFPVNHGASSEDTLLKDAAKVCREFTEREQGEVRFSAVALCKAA
Each line names hits and unclear results; the compound was inactive in the other large screens. No stated cut-off is given here; in the data, active means inhibition above about 30%; inactive means the rest.

COc1ccc(S(=O)(=O)Nc2c(C)c(C)cc3c2nc(C)n3Cc2cccc(C)c2)cc1	USP30 block 33
CC(C)(C)OC(=O)N1CCC(Cc2cncc(-c3cn[nH]c3)n2)C1 (centres undefined)	none
O=C(NC1CC1)c1ccc2onc(-c3coc(-c4ccccc4)n3)c2c1	USP30 block 38
Cc1cc(C(=O)CSc2nc3ccccc3[nH]2)c(C)n1Cc1ccco1	USP8 block 57, USP17 block 50
Cc1cc(=O)n2c(n1)NC(N1CCOCC1)=NC2c1ccc(Cl)cc1Cl (centres undefined)	none
O=C(Cn1c(=O)n(CC2CCC(C(=O)NC3CCCC3)CC2)c(=O)c2ccccc21)NCc1ccco1 (centres undefined)	USP30 block 39, USP17 block 54
c1ccc(C2(c3nc(CN4CCOCC4)no3)CCOCC2)cc1	none
Cc1ccc2c(c1)c(N1CCCC1=O)c(C(=O)NCc1cccc(F)c1)n2C	none
O=C(CSc1nc2ccccc2[nH]1)c1c[nH]c2ccccc12	USP30 block 33
COc1ccc(CNC(=O)c2ccc3c(=O)nc4c(-c5cccc(C)c5)n[nH]n4c3c2)cc1	USP10 block 41, USP8 block 61
Cc1nc(C)n(CC2CN(CCC(=O)N3CCCCC3)CCO2)n1 (centres undefined)	none
CSc1cccc(C(=O)Nc2sc3c(c2C(N)=O)CCC(C)C3)c1 (centres undefined)	none
O=C(O)CC1(CC(=O)NCc2ccc(C(F)(F)F)cc2)CCCCC1	USP30 block 32
Cc1ccccc1NC(=O)CSC1=NC2(CCCCC2)Nc2ccccc21	USP8 block 37
O=C(OCC(=O)N1CCc2ccccc21)c1cc([N+](=O)[O-])ccc1NCCO	USP17 block 60.3 (no result: USP30 block)
COc1ccc(CCNC(=O)Cn2c(=O)c3sccc3n(Cc3ccccc3F)c2=O)cc1OC	USP30 block 52, USP17 block 60
Cc1ccc(S(=O)(=O)N2CC3CN(C(=O)Nc4ccccc4C)CC(C2)O3)cc1	none
Cc1ccc(N2C(=O)N(CC(=O)Nc3ccc4c(c3)OCCO4)C(=O)C2C)cc1 (centres undefined)	none
O=C1C[C@H]2[C@H](CCN2C(=O)c2ccno2)N1CC1CC1	none
O=C(OCc1ccc([N+](=O)[O-])cc1)C1CCN(S(=O)(=O)c2cccc3cccnc23)CC1	USP30 block 44
COc1ccc(NC(=O)C2c3ccccc3C(=O)N(C3CCCC3)C2c2cccs2)c(OC)c1 (centres undefined)	USP30 block 40
O=C1C=C(O)c2c(O)cccc2C1=O	USP8 block 79, USP17 block 92
Cc1cc(Cl)ccc1OC(C)C(=O)OCC(=O)Nc1ccc2[nH]c(=O)[nH]c2c1 (centres undefined)	none
Cc1ccc(NC(=O)c2sc3ncn(CC(=O)N4CCN(c5ccccn5)CC4)c(=O)c3c2C)c(Br)c1	USP17 block 59
CC(=O)Nc1ccc(-n2cnc(C(=O)NCc3ccc(F)cc3)c2)nc1	none
Cc1nc(-c2ccccc2)sc1C(=O)/C=C/c1c(F)cccc1Cl	none
CCC(C)[C@H](NC(=O)[C@@H](Cc1ccccc1)n1c(=O)[nH]c2ccccc2c1=O)C(=O)NCC1CCC(C(=O)O)CC1 (some centres undefined)	none
Cc1cccc(NC(=O)CN2CCCN(S(=O)(=O)c3ccc(Br)cc3)CC2)c1	none
CC(Sc1nc2sc3c(c2c(=O)[nH]1)CCCC3)C(=O)NCc1ccco1 (centres undefined)	none
Cc1nn(-c2ccccc2)c2[nH]c(=O)c(CNCc3ccc4c(c3)OCO4)cc12	USP8 block 77.5
Cc1ccc(-c2cc(=O)n(CC(=O)Nc3ccc(C(C)C)cc3)cn2)cc1	USP30 block 48, USP10 block 42, USP8 block 34, USP17 block 38
Cc1cc(-c2ccc(S(=O)(=O)NC3CCCc4ccccc43)s2)on1 (centres undefined)	none
CS(=O)(=O)c1cn[nH]c1C1CCN(Cc2c[nH]c3ccccc23)C1 (centres undefined)	none
O=C(Nc1ccccc1)c1ccc(-c2ccccc2)s1	USP17 block 54 (no result: USP30 block)
Cc1nn(C)cc1S(=O)(=O)Nc1cnn(Cc2cccc3ccccc23)c1	USP8 block 86
Cc1ccc(S(=O)(=O)c2nnn3c2nc(NCc2ccco2)c2sccc23)cc1	USP8 block 32.5
COc1cc(Cl)cc(CNC(C)C(=O)O)c1O (centres undefined)	USP8 block 66
COc1ccccc1OCC(=O)Nc1ccc2c(c1)CN(C(=O)c1ccco1)CC2	USP17 block 33
Cc1cccc(NC(=O)c2cccc(S(=O)(=O)N3CCOCC3)c2)c1C	none
Cc1nn(-c2ccccc2)c2[nH]c(=O)c(CNc3ccccc3)cc12	none
CC(=O)Nc1ccc(NC(=O)Nc2ccc(F)cc2)cc1	USP30 block 30, USP17 block 34
O=C(NC1CCOCC1)N1CC[C@@H]2CN(C(=O)c3ccccc3)[C@@H]2C1	none
COc1ccc2c(c1)c(=O)c(S(=O)(=O)c1ccccc1)cn2Cc1cccc(C)c1	USP30 block 32.1
Cc1cccc(C)c1NC(=O)CN1C(=O)C2CCCC2=Nc2ccccc21 (centres undefined)	none
Cc1cc(C)c2sc(N(CCN(C)C)C(=O)CS(=O)(=O)c3ccccc3)nc2c1	none
COc1ccc(Cl)cc1NC(=O)Cn1c(=O)n(CCC(=O)NC2CCCC2)c(=O)c2ccccc21	USP10 block 43
Cc1ccc(CNC(=O)Cn2c(=O)c3sccc3n(CC(=O)Nc3ccc4c(c3)OCCO4)c2=O)cc1	USP17 block 60 (no result: USP30 block)
COc1ccc(CNC(=O)CCc2c(C)c3c(C)nn(-c4ccccc4)c3n(C)c2=O)cc1	none
Cc1cc2n(n1)CCC(=O)N2C(C)C(=O)NCc1ccccc1C (centres undefined)	none (no result: USP17 block)
COc1ccc(OC)c(NC(=O)CNC(=O)c2cc3c(OC)cccc3[nH]2)c1	USP8 block 30, USP17 block 64
O=[N+]([O-])c1cccc(-c2csc(-c3ccc4c(c3)OCO4)n2)c1	USP8 block 31
CN(C)C(=O)CNC(=O)c1ccc2onc(-c3coc(-c4ccccc4)n3)c2c1	USP17 block 42
O=C1c2cccc3c(Cl)ccc(c23)C(=O)N1Cc1ccccc1	none
COc1ccc(C(=O)NCCc2csc(-c3ccccc3)n2)c(OC)c1	none
Cc1cccc(C)c1NC(=O)C1(NC(=O)c2ccc(Br)cc2)CCCCC1	USP8 block 43, USP17 block 35
Cc1cc(C(=O)NC2CCN(Cc3ccccc3)CC2)c(C)o1	none
COc1ccc(S(=O)(=O)Nc2nc3ccccc3nc2NCc2ccccc2)cc1	none
Cc1ccc(NC(=O)CC2C(=O)N(Cc3ccccn3)c3nc4ccccc4n32)c(Cl)c1 (centres undefined)	none
Cc1nn(-c2ccccc2)c(C)c1N1CCN(C(=O)C2CCN(S(C)(=O)=O)CC2)CC1	none
COc1cccc(NC(=O)Cn2c(C(F)(F)F)nc3ccccc32)c1	none (no result: USP30 block)
